Bioassay records as filed in PubChem BioAssay.
IL-1B inflam inh: inflammasome signaling inhibition, IL-1 beta readout. AID 743279. THP-1 LPS/ATP IL-1B secretion, AlphaLISA, 16 h; hits give low values. activity change, % at 57.5 µM. 360,000 tested, 4.7% active; in the data active = activity change below about -50%; inconclusive = mostly about -30% to -49%
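Secreted IL-1B measured by AlphaLISA bead assay after 16 h compound exposure of THP-1 cells; compounds (final up to 57.5 uM) added 1 h before LPS (250 ng/mL) and ATP (1.25 mM) stimulation; lower signal means less secretion.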
HT1080NT lethal: kills 2HG-producing HT-1080-NT fibrosarcoma cells | Potency, µM (series often up to 46.1 µM), most hits filed as cytotoxic | 360,000 tested, 1.6% active | HT-1080-NT fibrosarcoma viability, CellTiter-Glo ATP luminescence, 48 h | AID 686970;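 also: NT is the 2HG producing partner of a matched IDH1 knockdown line; nearly all actives have a fitted effect of over 55% in size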
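HT-1080-NT fibrosarcoma cells (2HG-overproducing), 750 cells/well in RPMI with 5% FBS, dosed after 2 h and incubated 48 h at 37C. CellTiter-Glo luminescence normalized to DMSO and no-cell wells; concentration-response curves fitted and classed.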
TDP1 cell CPT: growth inhibition of DT40 Tdp1-/-;hTDP1 cells with camptothecin (screen for TDP1 inhibitors); chicken DT40 Tdp1-/-;hTDP1 cells + 20 nM CPT, ATP luminescence, 48 h; Potency, µM (doses to about 46.2 µM), hits mostly inhibitors; 420,000 tested, 12% active; AID 686979; also: nearly all actives have a fitted effect of over 55% in size
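Chicken DT40 Tdp1-/- cells complemented with human TDP1, 400 cells/well, exposed to compounds plus 20 nM camptothecin for at least 48 h at 37 C; viability read as ATP content by CellTiter-Glo luminescence.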
ELG1 repair inh: inhibitors of ELG1-dependent DNA repair in HEK293T cells. HEK293T ELG1-luciferase reporter, luminescence, 16 h; DNA damage induced by 5-fluorouridine. Potency, µM (highest dose often 46.1 µM), most hits filed as inhibitors. 330,000 tested, 2.3% active. AID 504467; also: nearly all actives have a fitted effect of over 55% in size
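In this reporter screen, reduction of luminescence relative to DMSO vehicle indicated activity. Compounds and 5-fluorouridine were added together to 2,000 cells per well, incubated for 16 hr at 37 °C, then developed with ONE-Glo.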
HT1080 IDH1KD tx: kills HT-1080 cells with IDH1 knockdown; HT-1080 IDH1 knockdown viability, ATP luminescence, 48 h; Potency, µM (highest dose often 46.1 µM), actives largely listed as cytotoxic; AID 686971; 360,000 tested, 2% active
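Cytotoxicity counter-line: IDH1KD HT-1080, 48 h, CellTiter-Glo. Curves classed by r2, magnitude and activity.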
TDP1 cell noCPT: qHTS for Inhibitors of human tyrosyl-DNA phosphodiesterase 1 (TDP1): qHTS in cells in absence of CPT. Potency, µM (doses to about 46.2 µM), actives largely listed as inhibitors. DT40 Tdp1-/- hTDP1 cells, no CPT, ATP luminescence, 48 h. 420,000 tested, 15% active. AID 686978, 2013; also: nearly all actives have a fitted effect of over 55% in size
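No-CPT arm: Tdp1-/-;hTDP1 DT40 cells (400/well) plus compounds, incubated ≥48 hr at 37 °C. Readout CellTiter-Glo luminescence.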
Each line names hits and unclear results; the compound was inactive in the other large screens. In the library only some 19% were active in any assay of this set; here they are far more common. Unless noted, calls follow the shape of the dose curve; as a rule, active = well fitted curve in the direction sought with a large enough effect; inconclusive = small, poorly fitted or top-dose-only effect, or another doubt; inactive = no such curve, though single readings can be large; an effect the other way counts as inactive or inconclusive.

Cc1cccc(Cc2cnc(N3C(=N)SC(c4ccccc4)C3=O)s2)c1 (stereo not drawn)	TDP1 cell CPT 29µM, TDP1 cell noCPT 26µM
Oc1c(C(c2ccccc2Cl)N2CCCC2)ccc2cccnc12 (stereo not drawn)	HT1080NT lethal inconclusive, TDP1 cell CPT 14.6µM, ELG1 repair inh inconclusive, HT1080 IDH1KD tx inconclusive, TDP1 cell noCPT 16.4µM
NS(=O)(=O)c1ccc(CCNC(=O)C2COc3ccccc3C2)cc1 (stereo not drawn)	TDP1 cell noCPT inconclusive (no result: IL-1B inflam inh, HT1080NT lethal, ELG1 repair inh, HT1080 IDH1KD tx)
COc1ccc(OCCN2CCN(S(=O)(=O)c3ccccc3C(F)(F)F)CC2)cc1	TDP1 cell CPT inconclusive, ELG1 repair inh inconclusive, TDP1 cell noCPT inconclusive
CC(C)(C)c1ccc(OC(=O)c2ccc(-n3cncn3)nc2)cc1	none (no result: IL-1B inflam inh, HT1080NT lethal, TDP1 cell CPT, HT1080 IDH1KD tx, TDP1 cell noCPT)
CNc1snc(C)c1C(=O)OC(C)C(=O)Nc1ccccc1 (stereo not drawn)	TDP1 cell CPT inconclusive, ELG1 repair inh inconclusive, TDP1 cell noCPT inconclusive
CCOC(=O)N(C)c1c(CC)nc2c(OCc3ccc(OC(F)F)cc3)cccn12	TDP1 cell CPT inconclusive, TDP1 cell noCPT 15µM (no result: ELG1 repair inh)
COC(=O)Cn1c(C(O)c2ccccc2)nc2ccccc21 (stereo not drawn)	none
CN(C)c1ccc(-c2nc(NCCc3cnc[nH]3)c3ccccc3n2)cc1	TDP1 cell CPT 13µM, TDP1 cell noCPT inconclusive (no result: IL-1B inflam inh, HT1080NT lethal, ELG1 repair inh, HT1080 IDH1KD tx)
CCOC(=O)c1ccccc1NC(=O)Cn1c(=O)n(CCC(=O)NCc2ccccc2OC)c(=O)c2ccccc21	TDP1 cell CPT inconclusive, TDP1 cell noCPT 16µM (no result: IL-1B inflam inh, HT1080NT lethal, ELG1 repair inh, HT1080 IDH1KD tx)
CCCCCCc1cc2cc(-c3nnc(-c4ccccc4OC)o3)c(=O)oc2cc1O	HT1080NT lethal inconclusive, TDP1 cell CPT inconclusive, ELG1 repair inh 7.3µM, HT1080 IDH1KD tx inconclusive, TDP1 cell noCPT 16µM
COC(=O)C1C(=O)c2c([nH]c(C(=O)OC3CCCCC3)c2C)CC1C (stereo not drawn)	IL-1B inflam inh inconclusive, TDP1 cell CPT inconclusive, ELG1 repair inh inconclusive, TDP1 cell noCPT inconclusive
CCCC(=O)NC(Nc1cc(C(F)(F)F)ccc1Cl)C(Cl)(Cl)Cl (stereo not drawn)	HT1080NT lethal inconclusive, TDP1 cell CPT 18.4µM, HT1080 IDH1KD tx inconclusive, TDP1 cell noCPT 18.4µM
COc1ccc(C(=O)N2CCc3ccccc3C2)cc1S(=O)(=O)N1CCCC1	TDP1 cell CPT inconclusive, TDP1 cell noCPT inconclusive (no result: ELG1 repair inh)
O=C(Cn1c(=O)oc2ccccc21)NCc1cccc(Cl)c1	TDP1 cell CPT inconclusive (no result: IL-1B inflam inh, HT1080NT lethal, ELG1 repair inh, HT1080 IDH1KD tx)
Cc1ccc(N(CC(=O)Nc2ccc3c(c2)OCCO3)S(=O)(=O)c2c(C)noc2C)cc1	TDP1 cell CPT inconclusive, ELG1 repair inh 16µM, TDP1 cell noCPT inconclusive
CCOc1ccccc1NC(=S)Nc1ncccc1C	HT1080NT lethal inconclusive, TDP1 cell CPT inconclusive, ELG1 repair inh inconclusive, HT1080 IDH1KD tx inconclusive, TDP1 cell noCPT 29µM
CNCC/C=C1/c2ccccc2CSc2ccccc21	HT1080NT lethal 16µM, TDP1 cell CPT inconclusive, HT1080 IDH1KD tx inconclusive, TDP1 cell noCPT inconclusive
C[C@H](CO)N1C[C@H](C)[C@@H](CN(C)S(=O)(=O)c2ccc(-c3ccccc3)cc2)OCc2cn(nn2)CCCC1=O	TDP1 cell noCPT inconclusive (no result: ELG1 repair inh)
Cc1ccccc1C(N)c1ccncc1 (stereo not drawn)	none
Cc1cc(C)cc(C(O)c2ncc(-c3ccc(C(F)(F)F)cc3)[nH]2)c1 (stereo not drawn)	HT1080NT lethal inconclusive, TDP1 cell CPT inconclusive, HT1080 IDH1KD tx inconclusive, TDP1 cell noCPT 16.4µM (no result: ELG1 repair inh)
O=C(CSc1nc(Nc2ccccc2)nc(N2CCOCC2)n1)Nc1cccc([N+](=O)[O-])c1	IL-1B inflam inh inconclusive, TDP1 cell CPT inconclusive, ELG1 repair inh 21µM, TDP1 cell noCPT inconclusive
CCOC(=O)N(C)c1c(CC)nc2c(OCc3ccc(C(F)(F)F)cc3)cccn12	HT1080NT lethal inconclusive, TDP1 cell CPT inconclusive, HT1080 IDH1KD tx inconclusive, TDP1 cell noCPT 13µM (no result: ELG1 repair inh)
N#CCCN(Cc1ccccc1)C(C(=O)NC1CCCCC1)C1CC1 (stereo not drawn)	TDP1 cell CPT 16µM, TDP1 cell noCPT 15µM (no result: ELG1 repair inh)
